For twelve sequences, PBM binding z-score results are on record in the supplement of paper PMC6555819.

What all share (assay): PBM binding z-score (relative to random genomic background probes); higher = stronger binding; sequences stand for … in GC…GCGATTGACAGCGTAGAATGAAGG
The test system of test [1] is PPARg:RXRa DBDmut IVT, anti-RXR (DBD mutation: RXRa K156A/R161A, NR concentration 270 nM, RXRa partner concentration 90 nM). In short, it runs like this:
(§1)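 Regression normalization was applied to scanned fluorescence from custom Agilent 4×180K protein-binding microarrays. Before scanning, arrays were incubated 1 h with ligand-free nuclear receptor dimers, and binding was detected with antibodies against each partner (one per run). Binding z-scores use the random background probes as reference.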

The test system of test [2] is PPARg:RXRa IVT, anti-PPARg (NR concentration 270 nM, RXRa partner concentration 90 nM). In short, it runs like this:
as §1

Test [3] relates to PPARg DBDmut:RXRa IVT, anti-PPARg (DBD mutation: PPARg1 K132A/R137A, NR concentration 270 nM, RXRa partner concentration 90 nM). The method, boiled down: as §1
Test [4] relates to PPARg DBDmut IVT, anti-PPARg (DBD mutation: PPARg1 K132A/R137A, NR concentration 270 nM). In short, it runs like this:
as §1

In test [5] the test system is PPARg homodimer (NR concentration 180 nM). In short, it runs like this: as §1
Test [6] deals with PXR:RXRa (NR concentration 270 nM, RXRa partner concentration 90 nM). The method, boiled down: as §1
The subject of test [7] is PXR homodimer (NR concentration 270 nM). In short, it runs like this:
as §1

The test system of test [8] is RARa:RXR (NR concentration 270 nM, RXRa partner concentration 90 nM). In short, it runs like this:
as §1

In test [9] the test system is RARa homodimer (NR concentration 270 nM). In short, it runs like this: as §1
In test [10] the test system is RARb:RXRa (NR concentration 270 nM, RXRa partner concentration 90 nM). In short, it runs like this: as §1

Take TAGCCTAGGTCATGCGTGCCAGTATAGTGTCGGC: the PBM binding z-score in test [1] was 1.88; in test [2], 3.12; in [3], 0.14; in test [4], 0.765; in [5] it was 1.62; in [6], 1.51. Besides, the PBM binding z-score was -0.776 in test [7], 2.65 in [8], -0.307 in [9] and 3.77 in test [10].

As to ACTAGTTGGTTAGCTGAGGTCACACACAATTCGG, the PBM binding z-score came to 0.671 in test [1]; 2.34 in test [2]; 0.586 in test [3]; 0.524 in [4]; 3.15 in test [5]; 5.03 in test [6]. Moreover, the PBM binding z-score in test [7] amounted to 2.31; in test [8] it was 4.59; in test [9] it was 1.66; in test [10], 3.06.

Regarding TATACAGGGTGAAAGGCCAGAGTACGAATGTCGA, the PBM binding z-score in test [1] turned out to be 1.07; in [2] it was 3.51; in test [3] it was 1.71; in [4], 0.732; in test [5] it was 1.24; in [6], 0.643. Further, the PBM binding z-score in test [7] is 0.178; in [8], 1.31; in [9], 0.323; in test [10], 1.68.

Regarding CCTACTGGACCACGAAAGGTCATTGATTCAGTGA, the PBM binding z-score in test [1] was found to be 3.39; in [2], 3.26; in [3], 0.692; in test [4], 0.507; in [5], 3.78; in [6], 5.28. Further, the PBM binding z-score in test [7] was determined as 2.09; in test [8], 5.61; in test [9], 2.84; in test [10], 4.02.

On to ATATGTAGGTTAGCTGGGGTCAGTCAGACTAGGC, for which the PBM binding z-score in [1] turned out to be 6.39; in [2], 6.31; in test [3] it was 2.61; in [4], 1.83; in [5], 1.96; in [6], 5.06. Further, the PBM binding z-score in test [7] is 1.14; in test [8], 3.81; in test [9], 0.813; in [10] it was 2.88.

As for CCGAATGGGGCAGAAAGGTTACCATACCATCCGG, the PBM binding z-score is 0.269 in test [1]; 1 in test [2]; -1.13 in test [3]; -0.938 in test [4]; 0.818 in test [5]; 1.11 in test [6]. Further, the PBM binding z-score is 0.134 in test [7], 1.8 in [8], -0.0696 in test [9] and 1.89 in test [10].

Turning to CGAACGAAGGCATGAGTTGATAGCAAATGCCGAT, the PBM binding z-score in test [1] was -0.501; in test [2], -0.459; in test [3], -1.26; in [4], -0.962; in test [5] it was -0.786; in test [6] it was -0.575. Moreover, the PBM binding z-score is -0.461 in [7], -0.544 in [8], -0.843 in test [9] and -0.545 in test [10].

Regarding CGTCCAAGGTCGAGGTCAGTGAAAGAGACTCGAA, the PBM binding z-score in test [1] is 1.1; in test [2] it was 2.35; in test [3] it was -1.04; in [4], -1.22; in test [5], 1.43; in test [6] it was 3.59. Moreover, the PBM binding z-score in [7] is 0.491; in [8] it was 3.61; in test [9], -0.0434; in [10] it was 4.39.

With TAATATAGGTAAATGCTAGGTGAAAGTCCGATCT, the PBM binding z-score worked out at 5.57 in [1]; 5.11 in test [2]; 2.14 in test [3]; 2.14 in [4]; 1.2 in test [5]; 0.298 in test [6]. Further, the PBM binding z-score in test [7] amounted to 0.623; in test [8], 0.771; in test [9] it was 1.52; in test [10] it was 0.389.

For the sequence CAAACTAGGTCTCCGGAAGGTCAAAGTCCGCATG, the PBM binding z-score in [1] turned out to be 5.21; in test [2], 4.82; in test [3], 0.561; in test [4], 0.489; in test [5] it was 2.44; in [6], 3.68. In addition, the PBM binding z-score in test [7] is 1.14; in test [8], 3.9; in [9], 0.122; in test [10], 3.23.

In the case of CAAACTAGGTCACCGGAAGGTCTAAGTCCGCATG, the PBM binding z-score is 8.57 in test [1]; 9.1 in test [2]; 1.59 in test [3]; 1.51 in test [4]; 2.47 in test [5]; 2.44 in test [6]. Further, the PBM binding z-score in [7] is 0.0604; in test [8] it was 3.02; in [9], 0.862; in test [10] it was 4.37.

On to TAGCCTAGGTCAATCAGGGGCCAGTATAGAAAGC, for which the PBM binding z-score in test [1] was 1.74; in test [2] it was 2.75; in [3], -0.205; in test [4] it was 0.00211; in test [5] it was 1.32; in [6], 2.04. The PBM binding z-score in test [7] was -0.411; in test [8] it was 3.2; in test [9] it was -0.673; in [10] it was 3.89.
